Data on 111 molecules can be found in PubChem BioAssay AID488969 (Vanderbilt High Throughput Screening Facility, 2010).

Whole data set: some 110,000 compounds, median “z-score” near -0.1, cut for the highest 2% near 2. This is one part of a sample in which the highest values are shown more often than they occur. Active and inactive are the calls of the source.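 Rule for the calls: active = z-score in the third read window above 3 or below -3; inactive = the rest.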

The target of the test is Metabotropic glutamate receptor 8 (Rattus norvegicus) (UniProt P70579). The test can be described thus: rat mGluR8 modulators via GIRK flux, primary screen, cell-based, thallium flux, HTS (AID 488969). To be noted: HEK293 rat mGluR8, GIRK (G protein-gated inwardly rectifying potassium channel) thallium flux, FluoZin2; at 10 µM; stronger effect = higher value; submaximal glutamate (EC20) added with thallium.
Metabotropic glutamate receptor 8 (Rattus norvegicus), sequence (P70579 whole entry, looked up): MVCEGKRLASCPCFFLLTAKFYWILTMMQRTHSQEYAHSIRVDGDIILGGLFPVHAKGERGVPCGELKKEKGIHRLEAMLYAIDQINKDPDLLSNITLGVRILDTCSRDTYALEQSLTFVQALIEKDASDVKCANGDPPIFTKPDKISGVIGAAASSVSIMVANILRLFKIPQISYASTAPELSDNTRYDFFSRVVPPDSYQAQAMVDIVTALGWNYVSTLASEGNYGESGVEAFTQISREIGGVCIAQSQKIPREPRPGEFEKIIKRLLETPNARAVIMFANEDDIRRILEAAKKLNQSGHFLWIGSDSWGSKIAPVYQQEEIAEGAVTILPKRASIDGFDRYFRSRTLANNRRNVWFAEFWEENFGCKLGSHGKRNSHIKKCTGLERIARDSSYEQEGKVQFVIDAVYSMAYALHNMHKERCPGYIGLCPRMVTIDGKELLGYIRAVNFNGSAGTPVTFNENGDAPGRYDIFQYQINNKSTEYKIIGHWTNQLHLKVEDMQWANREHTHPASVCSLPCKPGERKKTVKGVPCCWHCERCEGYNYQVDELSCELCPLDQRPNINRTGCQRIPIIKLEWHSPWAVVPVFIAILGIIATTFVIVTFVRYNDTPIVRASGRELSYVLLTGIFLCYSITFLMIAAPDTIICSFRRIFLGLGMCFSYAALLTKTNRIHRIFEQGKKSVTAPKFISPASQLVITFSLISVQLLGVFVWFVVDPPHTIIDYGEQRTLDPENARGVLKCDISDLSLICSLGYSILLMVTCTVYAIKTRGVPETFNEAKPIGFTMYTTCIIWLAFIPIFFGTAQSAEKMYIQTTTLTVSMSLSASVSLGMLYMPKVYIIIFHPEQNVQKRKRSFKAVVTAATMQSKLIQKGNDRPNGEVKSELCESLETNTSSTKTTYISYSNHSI
Molecule `Cc1ccc(C)n1-c1ccc(C(=O)O)cc1` registered a z-score of -1.12.
On to `CN(C)[C@@H]1CCC[C@H]1OC(=O)C(c1ccccc1)c1ccccc1`, for which the z-score was -1.41.
The molecule `c1cncc(-c2nc3ccccc3[nH]2)c1` came in with a z-score of -0.186.
Turning to `CCc1ccc(S(=O)(=O)N2CC(=O)Nc3ccccc32)cc1`, the z-score was -0.195.
The molecule `CN(C)CC1CCCCC1C1(O)c2ccccc2CSc2sccc21` (stereo unspecified) gave a z-score of 1.47.
For `Cc1cc(C)c2[nH]c(=O)c(=O)[nH]c2c1` the value was -0.178.
In the case of `O=C(Nc1ccc2oc(-c3ccncc3)nc2c1)c1c(F)c(F)c(F)c(F)c1F`, the z-score was 3.39 (active).
`O=C(O)C1C2C=CC(C3CC23)C1C(=O)NCCc1ccccc1` (stereo unspecified): the z-score stood at 0.335.
For `O=C(COC(=O)[C@H](Cc1c[nH]c2ccccc12)NC(=O)c1ccc(Cl)cc1)Nc1ccc2c(c1)OCO2`, the z-score was 0.558.
Under `CC(C)N1CC(C(=O)Nc2ccc(Br)c(Cl)c2)CC1=O` (stereo unspecified) stands 0.0942; under `CCNC(=O)NC(=O)C(C)OC(=O)C1CCN(S(=O)(=O)c2ccc(C)c(C)c2)CC1` (stereo unspecified), -0.143; under `CC1CCCN(c2ccc(C(=O)OCC(=O)N3c4ccccc4Sc4ccccc43)cc2[N+](=O)[O-])C1` (stereo unspecified), -0.269.
Regarding `Cc1scc(C(=O)N/N=C/c2ccco2)c1C`, the z-score was -0.0599.
Molecule `S=C(Nc1ccccc1)Nc1ccc(OCc2ccc(Cl)cc2Cl)cc1` displayed a z-score of -0.223.
On to `COc1ccc(NC(=O)CCC(=O)N/N=C/c2ccc([N+](=O)[O-])s2)cc1`, for which the z-score is -0.189.
`COC(=O)c1sc(N)nc1C(C)(C)C`: the z-score was determined as -0.167.
For `Cc1ccc(-c2cc(-c3ccccc3[N+](=O)[O-])[nH]n2)c(O)c1` the value was -0.292; for `COC(=O)c1ccccc1NC(=S)NC(NC(=O)c1ccco1)C(Cl)(Cl)Cl` (stereo unspecified), 15.3 (active).
In turn, `CCCCC(=O)Nc1ccc(C(=O)NNC(=O)c2ccc(C)c(Br)c2)cc1` yielded a z-score of -0.00519.
With `O=C(NC(=S)N1CCN(Cc2ccc3c(c2)OCO3)CC1)c1cccc(Br)c1`, the z-score is 9.35 (active).
With `CCCCC(=O)Nc1ccc(C(=O)NNC(=O)c2cccs2)cc1`, the z-score was -0.305.
Consider `O=S(=O)(NC1CC1)c1ccc(S(=O)(=O)N(Cc2ccccn2)C2CCCC2)cc1`, for which the z-score was -0.114.
Regarding `Brc1ccc(-c2nnc3c4ccccc4nc(N4CCOCC4)n23)cc1`, the z-score is 4.42 (active).
Under `C=CCn1c(-c2csc(-c3ccc(Cl)cc3)n2)n[nH]c1=S` stands 2.89; under `Cc1cccnc1NC(=O)Nc1cccs1`, -0.232.
Molecule `COc1ccc(N(CC(=O)Nc2ccccc2SC)S(C)(=O)=O)cc1OC` returned a z-score of 0.573.
In turn, `Cc1cc(C)[n+](-c2ccc(F)cc2)c2[nH]c(=O)[nH]c(=O)c12` came in with a z-score of 0.407.
`COc1ccccc1-n1c(SCC(=O)NC2CCS(=O)(=O)C2)nc2cc([N+](=O)[O-])ccc21` (stereo unspecified) came in with a z-score of -0.116.
For `CC(C)CCNC(=O)CSc1nc2ccsc2c(=O)n1NC(=O)c1ccccc1` the value was -0.0204.
`COc1ccc(NC(=O)C(=O)N/N=C/c2cc(C)n(-c3cccc(Cl)c3Cl)c2C)c(OC)c1` had a z-score of -0.134.
For `CCCn1c(O)c(CN2CCCCC2)c(C)c(C#N)c1=O` the value was -0.183.
For `CC(=O)N1c2ccccc2Oc2cc3ccccc3cc21` the value was -0.261; for `O=c1/c(=C/c2ccccn2)sc2nc3ccccc3n12`, 0.539.
With `CC1=CC(c2ccccc2)n2nc(N3C(=O)C4CC=CCC4C3=O)nc2N1` (stereo unspecified), the z-score is -0.783.
Take `O=C(N/N=C\c1cc(Br)c(Br)o1)c1cncc(Br)c1`: the z-score is 9.73 (active).
Under `CCCn1nc(C(=O)OCC(=O)c2ccc3c(c2)NC(=O)CO3)c2ccccc2c1=O` stands -1.71; under `CN(C1CCCCC1)S(=O)(=O)c1ccc(S(=O)(=O)N2CCN(CCC#N)CC2)cc1`, 0.242; under `O=C(Cn1c(C(F)(F)F)nc2ccccc21)OCC(=O)c1c[nH]c2ccccc12`, -0.594.
The molecule `C=CCn1c(SCc2c(C)noc2C)nc2sc3c(c2c1=O)CCCC3` registered a z-score of -0.0819.
For `Fc1cccc(/C=N/NC(=S)Nc2ccccc2Cl)c1` the value was 11.2 (active); for `CNC(=S)N(Cc1ccc2c(c1)OCO2)C1CC(=O)N(c2ccc(F)cc2)C1=O` (stereo unspecified), 0.0865; for `CCN1CCN(c2ncnc3c2cnn3-c2ccccc2)CC1`, 0.0325.
For the molecule `Cc1ccc(OCCCSc2ncccn2)cc1C`, the z-score was -0.106.
Under `CC1CCc2c(C(=O)Nc3ccc(OC(F)(F)F)cc3)csc2C1` (stereo unspecified) stands -0.225; under `O=C(CSc1nc2ccccc2c(=O)n1-c1ccc(F)cc1)Nc1ccc(N2CCOCC2)cc1`, -0.000577; under `CCCCn1c(SCC(=O)Nc2cc(C)on2)nnc1-c1ccco1`, 1.3.
Consider `CCOc1ccccc1CNC(=O)CCNC(=O)Cn1ccc2ccccc2c1=O`, for which the z-score worked out at 0.269.
Under `CN1C2C=C3C(C#N)=C(N)C(C#N)(C#N)[C@@H](c4cccc(F)c4)[C@@H]3C1CC2` (stereo partly specified) stands 1.32; under `CC1(c2ccccc2)CC(C)(C)N(C(=O)CSc2nnc(N)s2)c2ccccc21` (stereo unspecified), -0.521.
For `O=c1c2c(nc3c(-c4ccccc4)c[nH]n13)CCC2` the value was -0.819.
As for `Nc1nc(C2CCCCC2)cs1`, the z-score was 0.293.
With `CCOC(=O)c1[nH]c(C)c(C(=O)NC2CCCCC2)c1C`, the z-score was 3.27 (active).
`COc1ccc(C(C(=O)NC(C)(C)C)N(CC2CCCO2)C(=O)CCC(=O)Nc2cc(C)on2)cc1` (stereo unspecified) had a z-score of -0.202.
As to `Cc1sc2ncnc(NCCc3ccc(S(N)(=O)=O)cc3)c2c1C`, the z-score worked out at 0.0936.
Under `COc1cc(-n2c(=O)c3ccccc3n(Cc3ccccc3)c2=O)cc(OC)c1OC` stands -0.047; under `CCOC(=O)c1cc2n(c1N)-c1ccccc1C2=O`, 5.13 (active).
For `COC(=O)Nc1nc(C)c(C(=O)N(C)C)s1` the value was 4.58 (active); for `COc1ccc(CCNC(=O)c2nc3ncccn3n2)cc1OC`, 0.169; for `Cc1ccc(/C=N/NC(=S)N2CCOCC2)cc1`, 4.72 (active).
Under `CC(=O)NC(c1cccs1)c1cc([N+](=O)[O-])c2cccnc2c1O` (stereo unspecified) stands -1.44; under `Cc1ccc(C)n1-c1ccc(C(=O)NN)cc1`, 2.5; under `C(=N\N1CCN(Cc2ccccc2)CC1)/c1cccs1`, -0.298.
`O=C(CSc1ncn(-c2ccccc2)n1)NCc1ccccc1` gave a z-score of -0.242.
`CC1(c2ccccc2)CC(C)(C)N2C(=O)C3(C(C#N)=C(N)Oc4cc(O)ccc43)c3cccc1c32` (stereo unspecified) returned a z-score of -0.217.
For `O=C(NCc1ccco1)c1cc(-c2ccc3c(c2)OCO3)on1` the value was -0.862; for `Cc1cc(C(F)F)n2ncc(C(=O)NCCc3ccc(Cl)cc3)c2n1`, -0.612; for `O=C(c1ccc(Cl)c(S(=O)(=O)N2CCc3ccccc3C2)c1)N1CCN(c2ccccc2)CC1`, -0.0565.
Consider `Cn1c(-c2sc3ccccc3c2Cl)n[nH]c1=S`, for which the z-score is 13.3 (active).
As to `CCC(C(=O)OCC(=O)Nc1ccc(Cl)c(S(=O)(=O)N(C)C)c1)c1ccccc1` (stereo unspecified), the z-score was -2.23.
`C/C(=N\Nc1nc2ccccc2[nH]1)c1ccc(Cl)s1` registered a z-score of -1.3.
With `CC1CCCN(Cc2cccc(Oc3ccccc3)c2)C1` (stereo unspecified), the z-score is 6.29 (active).
As to `CCn1c(SCC(=O)OC)nc2sc3c(c2c1=O)CCC3`, the z-score is -0.399.
Molecule `CCC(=O)Nc1ccc(NC(=O)C23CC4CC(CC(C4)C2)C3)cn1` gave a z-score of -0.0944.
For `O=C(CNC(=O)c1ccccc1F)NCCOc1ccccc1Cl`, the z-score is -0.065.
For `COC(=O)C1(O)CC(C(C)C)=NN1C(=O)c1ccc(Cl)cc1` (stereo unspecified) the value was 0.417; for `CC1CCCCC1NC(=O)CSCC(=O)O` (stereo unspecified), -0.0424.
For `CCOC(=O)C1C(=O)Nc2nc3ccccc3n2C1C(C)C` (stereo unspecified) the value was -0.438.
For `Cc1c(NC(=O)c2cc(-n3cnnc3)ccc2Cl)cccc1-c1nc2ccccc2o1`, the z-score is -0.115.
For `O=S(=O)(c1ccccc1Cl)N1CCCC1c1nc(-c2ccc(Cl)cc2)no1` (stereo unspecified) the value was 0.14; for `CCn1c(SCC(=O)Nc2nnc(C)s2)nnc1-c1ccco1`, -0.0211.
Under `CC(C)(C)c1ccc(OCC(=O)NNC(=O)CCc2ccccc2)cc1` stands 0.639; under `CC(=O)c1c(N2CCN(C)CC2)[nH]c(-c2ccccc2)nc1=S`, 0.167; under `O=[N+]([O-])c1ccc(Cl)c(/C=N/NC(=S)Nc2ccccc2)c1`, 1.33.
Under `CCN1CCN(C(=O)Nc2cccc3ccccc23)CC1` stands -0.222; under `O=C(CSc1nc2ccccc2n1CCc1ccccc1)NC1CCS(=O)(=O)C1` (stereo unspecified), 2.39; under `CNC(=S)N/N=C(\C)c1ccc(C)c(C)c1`, 1.2.
As to `Cn1nnnc1SCC(=O)Nc1ccccc1C(=O)NC1CC1`, the z-score is 0.311.
`CCS(=O)CCSC(=N)N` (stereo unspecified) yielded a z-score of -0.0992.
In turn, `O=C(Nc1ccccc1)c1sc(Cl)nc1-c1ccccc1` returned a z-score of -0.405.
Turning to `O=C(Nc1nnc(-c2cccs2)o1)c1cccc(F)c1`, the z-score was 4.44 (active).
For `Cc1ccc(CNC(=O)CCCOc2cc(=O)n(C)c3ccccc23)o1` the value was -0.129.
With `CCCC(=O)NC(=S)Nc1cccc(NC(=O)c2ccc(Cl)cc2Cl)c1`, the z-score was -0.0719.
`Cc1ccc(N2CC(C(=O)N/N=C/c3cccc([N+](=O)[O-])c3)CC2=O)cc1` (stereo unspecified) registered a z-score of -0.282.
Under `Nc1nc(CN2CCN(Cc3ccccc3)CC2)nc(Nc2ccccc2)n1` stands 0.26; under `COc1ccc(C)cc1S(=O)(=O)N(C)CC(=O)NC1CCCC1`, -0.639.
Under `COC(=O)c1sccc1NC(=O)CN(C)NS(=O)(=O)c1ccc(Cl)cc1` stands -0.811; under `CCOc1ccc(C(CC(=O)O)NC(=O)c2sc3ccccc3c2Cl)cc1` (stereo unspecified), -0.958; under `COc1ccc2cc(S(=O)(=O)NCCCN3CCOCC3)ccc2c1`, -0.0146.
With `COc1ccc(-c2nnc(NC(=O)c3ccc(F)cc3)o2)cc1`, the z-score is 5.46 (active).
For the molecule `Cc1ccc2cccc(NC(=S)NC(=O)c3ccn(C)n3)c2n1`, the z-score is 6.02 (active).
For `Cc1ccc(C(=O)NNC(=S)NC(=O)c2ccc(Cl)cc2Cl)cc1`, the z-score is 2.02.
For `N#CCSc1nnc2ccc3ccccc3n12` the value was -0.272; for `COC(=O)c1c(NS(C)(=O)=O)sc2c1CCCC2`, 0.0189.
Take `CC1CCN(c2ccccc2NC(=S)NC(=O)c2cccs2)CC1`: the z-score amounted to 1.61.
Turning to `CCn1c(SCC(=O)Nc2nc(-c3ccccc3)cs2)nnc1-c1ccccc1O`, the z-score was -0.347.
Take `Cc1ccc2c(c1)c1c(n2CC(O)CN2C(=O)CNC2=O)C(=O)CCC1` (stereo unspecified): the z-score is 0.0317.
Under `CCCCNC(=S)NNC(=O)c1csc2c1CCC(C)C2` (stereo unspecified) stands 0.319; under `CCOC(=O)c1nn(-c2ccccc2)c(=O)cc1SC(C)C`, -0.0576; under `O=C(NCCN1CCOCC1)C1CCC(=O)N1Cc1ccc(F)cc1` (stereo unspecified), 0.194.
Under `COC(=O)c1cccc(CSc2nc3ccccc3[nH]2)c1` stands 0.475; under `CCn1cc(/C=N/NS(=O)(=O)c2ccc(C)cc2)c(C)n1`, -0.045.
